KB-V1 cytotox – KB-V1 MDR subline cytotoxicity; 3.4% of 400,000 active; AID 1347076; KB-V1 MDR cells viability, CellTiter-Glo, 72 h; Potency, µM (titrated, usually from 46.1 µM), hits mostly cytotoxic; also: nearly all actives have a fitted effect of over 60% in size
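Readout: CellTiter-Glo luminescence, 10 min after addition. Cells: KB-V1 MDR subline, 72 h at 37 degrees C with compound. Analysis: corrected, normalized data fitted to concentration-effect curves.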
KB-3-1 tox – kills parental KB-3-1 adenocarcinoma cells | 1.4% of 400,000 active | AID 1347075 | KB-3-1 viability, CellTiter-Glo ATP luminescence, 72 h | Potency, µM (top dose mostly 46.1 µM), usual class: cytotoxic; also: nearly all actives have a fitted effect of over 60% in size
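Cytotoxicity in the drug-sensitive parental line KB-3-1 was scored as loss of CellTiter-Glo luminescence following 72 h incubation with compound. Values come from curve fitting of normalized concentration-response data.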
DT40 TDP1 no CPT – qHTS for Inhibitors of human tyrosyl-DNA phosphodiesterase 1 (TDP1): qHTS in cells in absence of CPT | DT40 Tdp1-/- hTDP1 cells, no CPT, ATP luminescence, 48 h | Potency, µM (series often up to 46.2 µM), without a hit: top-dose activity change, negative = growth inhibition, usual class: inhibitors | 15% of 420,000 active | AID 686978, 2013; also: nearly all actives have a fitted effect of over 55% in size
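Seeded 400 DT40-hTDP1 cells/well (vehicle DMSO, no 20 nM CPT); pinned compounds; ≥48 hr at 37 °C; CellTiter-Glo luminescence as viability measure.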
HT1080 IDH1KD tx – kills HT-1080 cells with IDH1 knockdown | Potency, µM (titrated, usually from 46.1 µM), for the others: top-dose activity, negative = toxicity, actives largely listed as cytotoxic | 2% of 360,000 active | HT-1080 IDH1 knockdown viability, ATP luminescence, 48 h;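 also: 0% = DMSO wells and -100% = cell-free medium wells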
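Knockdown cells (IDH1KD HT-1080) received compounds 2 h after plating at 750 cells/well and were kept 48 h at 37 °C in 5% FBS RPMI. A CellTiter-Glo luminescence read gave % activity for curve fitting.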
HT1080NT lethal – kills 2HG-producing HT-1080-NT fibrosarcoma cells. Potency, µM (titrated, usually from 46.1 µM), for inactives: top-dose activity, negative = less viability, hits mostly cytotoxic. HT-1080-NT fibrosarcoma viability, CellTiter-Glo ATP luminescence, 48 h. 1.6% of 360,000 active;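 also: NT is the 2HG producing partner of a matched IDH1 knockdown line; 0% = DMSO-treated cells and -100% = media-only wells without cells; nearly all actives have a fitted effect of over 55% in size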
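Luminescent CellTiter-Glo readout after 48 hours of compound exposure at 37 degrees C defined viability of HT-1080-NT cells. Activity was normalized to DMSO wells and cell-free media wells; concentration-response curves were fitted and assigned curve classes.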
TDP1 cell CPT – DT40-hTDP1 cell growth loss with CPT; Potency, µM (top dose mostly 46.2 µM), without a hit: at the highest dose activity change, negative = growth inhibition, most hits filed as inhibitors; 12% of 420,000 active; chicken DT40 Tdp1-/-;hTDP1 cells + 20 nM CPT, ATP luminescence, 48 h; also: nearly all actives have a fitted effect of over 55% in size
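Cell growth measured by CellTiter-Glo luminescence after a minimum 48 h, 37 C compound exposure with 20 nM CPT in Tdp1-knockout DT40 cells stably expressing hTDP1, seeded 400/well; qHTS titration format.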
Numbers without * were called inactive. Hits are enriched below; roughly 19% of the tested compounds scored in any of these assays. Calls follow the shape of the dose curve; as a rule, active = well fitted curve in the direction sought with a large enough effect; inconclusive = small, poorly fitted or top-dose-only effect, or another doubt; inactive = no such curve, though single readings can be large; an effect the other way counts as inactive or inconclusive. Unless noted, % is scaled to controls: 0 for no effect and ±100 for the full control effect; potency is read from the fitted curve at half-maximal effect.

Screening Cc1cccc(C)c1NC(=O)C1C2C=CC(C2)C1C(=O)O (stereo not drawn) returned KB-V1 cytotox inactive, KB-3-1 tox inactive, DT40 TDP1 no CPT -1%, HT1080 IDH1KD tx 2%, HT1080NT lethal 8% and TDP1 cell CPT 13%.
`COc1ccccc1C(=O)C1CCCN(C(=O)c2ccc(Cl)cc2)C1` (stereo not drawn) gave KB-V1 cytotox inconclusive, KB-3-1 tox inactive, DT40 TDP1 no CPT 16µM*, HT1080 IDH1KD tx 0%, HT1080NT lethal 0% and TDP1 cell CPT inconclusive.
CCOC(=O)c1[nH]c2ccccc2c1NC(=O)C(C)(C)C was read as KB-V1 cytotox inactive, KB-3-1 tox inactive, DT40 TDP1 no CPT -24%, HT1080 IDH1KD tx 13%, HT1080NT lethal 14% and TDP1 cell CPT -1%.
`COc1cc(-c2nnc(CSc3nnc(Nc4ccc(C(C)C)cc4)s3)o2)cc(OC)c1OC` gave KB-V1 cytotox 21µM*, KB-3-1 tox inactive, DT40 TDP1 no CPT 5.8µM*, HT1080 IDH1KD tx 16µM*, HT1080NT lethal inconclusive and TDP1 cell CPT 5.8µM*.
For CCOc1ccc(CN2C(=O)c3ccccc3Sc3ccc(C(=O)NCc4ccc5c(c4)OCO5)cc32)cc1 the results were DT40 TDP1 no CPT -13% and TDP1 cell CPT 10%.
For O=C(Cc1nc2ccccc2[nH]1)c1cccc([N+](=O)[O-])c1 the results were KB-V1 cytotox inactive, KB-3-1 tox inconclusive, DT40 TDP1 no CPT 3.7µM*, HT1080 IDH1KD tx -7%, HT1080NT lethal 2% and TDP1 cell CPT 2.9µM*.
Screening Cc1nc(N2CCN(C)CC2)c2nnn(Cc3ccccc3)c2n1 returned DT40 TDP1 no CPT inconclusive, HT1080 IDH1KD tx -1%, HT1080NT lethal -3% and TDP1 cell CPT -18%.
Screening C[C@H](CO)N1C[C@H](C)[C@@H](CN(C)Cc2ccc(C(=O)O)cc2)Oc2ncc(Br)cc2C1=O returned KB-V1 cytotox inactive, KB-3-1 tox inactive, DT40 TDP1 no CPT -4%, HT1080 IDH1KD tx 10%, HT1080NT lethal 8% and TDP1 cell CPT 0%.
For CC(C)c1ccc(Nc2nnc(SCC(=O)NCC3CCCO3)s2)cc1 (stereo not drawn) the results were DT40 TDP1 no CPT 16µM*, HT1080 IDH1KD tx -16%, HT1080NT lethal 6% and TDP1 cell CPT inconclusive.
For CCN(CCCNc1ncnc2nc[nH]c12)c1cccc(C)c1 the results were KB-V1 cytotox inconclusive, KB-3-1 tox inactive, DT40 TDP1 no CPT inconclusive, HT1080 IDH1KD tx -14%, HT1080NT lethal 0% and TDP1 cell CPT 18µM*.
`Cc1cccc(OCC(=O)N(Cc2ccc(F)cc2)C2CCS(=O)(=O)C2)c1C` (stereo not drawn) gave KB-V1 cytotox inactive, KB-3-1 tox inactive, DT40 TDP1 no CPT -1%, HT1080 IDH1KD tx -1%, HT1080NT lethal 22% and TDP1 cell CPT -22%.
`Cc1cc(C)c(S(=O)(=O)/N=C2\C=C(NS(=O)(=O)c3ccccc3)C(=O)c3ccccc32)c(C)c1` gave KB-V1 cytotox inactive, KB-3-1 tox inactive, DT40 TDP1 no CPT -18%, HT1080 IDH1KD tx -7%, HT1080NT lethal -6% and TDP1 cell CPT inconclusive.
Cc1ccc(-c2cc(-c3ccc4c(c3)NC(=O)CO4)nc3c2COc2ccccc2-3)cc1 was read as KB-V1 cytotox inactive, KB-3-1 tox inactive, DT40 TDP1 no CPT 4.1µM* and TDP1 cell CPT 5.2µM*.
For CC1=C(c2ccc(C)cc2)S(=O)(=O)NC1=NCc1cccc(F)c1 the results were DT40 TDP1 no CPT inconclusive and TDP1 cell CPT -21%.
`Cc1ccc(Nc2sc(C(=O)c3ccccc3)c(N)c2S(=O)(=O)c2ccccc2)cc1Cl` gave KB-V1 cytotox inactive, KB-3-1 tox inactive, DT40 TDP1 no CPT inconclusive and TDP1 cell CPT -27%.
CNC(=S)N1CCC(NC(=O)C(Cc2ccccc2)NC(C)=O)CC1 (stereo not drawn) was read as KB-V1 cytotox inconclusive, KB-3-1 tox inactive, DT40 TDP1 no CPT 7%, HT1080 IDH1KD tx 11%, HT1080NT lethal 21% and TDP1 cell CPT 0%.
`CC(/C=N/N1CCN(c2ccc(C)cc2)CC1)=C\c1ccccc1` gave KB-V1 cytotox inactive, KB-3-1 tox inactive, DT40 TDP1 no CPT -7%, HT1080 IDH1KD tx 6%, HT1080NT lethal 5% and TDP1 cell CPT 7%.
Screening Cc1ccc(-n2c(SCc3ccccc3)nc3c([nH]c4ccccc43)c2=O)cc1 returned KB-V1 cytotox inactive, KB-3-1 tox inactive, DT40 TDP1 no CPT -5% and TDP1 cell CPT -26%.
For Cc1ccc(NC(=O)CN2c3cccc4cccc(c34)S2(=O)=O)cc1 the results were KB-V1 cytotox 23µM*, KB-3-1 tox inactive, DT40 TDP1 no CPT inconclusive, HT1080 IDH1KD tx -8%, HT1080NT lethal -8% and TDP1 cell CPT 23µM*.
`CCc1c(C2(O)CCCCC2)[nH]c2cnccc12` gave KB-V1 cytotox inactive, KB-3-1 tox inactive, DT40 TDP1 no CPT 18µM*, HT1080 IDH1KD tx -2%, HT1080NT lethal 0% and TDP1 cell CPT inconclusive.
CN1CCc2c(sc(NC(=O)Cc3ccccc3)c2C(N)=O)C1 was read as KB-V1 cytotox inactive, KB-3-1 tox inactive, DT40 TDP1 no CPT -2%, HT1080 IDH1KD tx 13%, HT1080NT lethal -1% and TDP1 cell CPT 15%.
For Cc1ccc(S(=O)(=O)Cc2ccc(C(=O)N3CCN(c4ccccn4)CC3)o2)cc1 the results were KB-V1 cytotox inconclusive, KB-3-1 tox inactive, DT40 TDP1 no CPT inconclusive, HT1080 IDH1KD tx -4%, HT1080NT lethal -4% and TDP1 cell CPT 12µM*.
Cc1ccc(NC(=O)[C@H](C)NC(=O)C2CCN(C(=O)[C@@H](NC(=O)OC(C)(C)C)C(C)C)CC2)cc1 was read as KB-V1 cytotox inactive, KB-3-1 tox inconclusive, DT40 TDP1 no CPT -9%, HT1080 IDH1KD tx 0%, HT1080NT lethal 2% and TDP1 cell CPT 26%.
`Cc1ccccc1OCCC(=O)OCC(=O)NC1CCS(=O)(=O)C1` (stereo not drawn) gave KB-V1 cytotox inactive, KB-3-1 tox inactive, DT40 TDP1 no CPT 19%, HT1080 IDH1KD tx -1%, HT1080NT lethal 2% and TDP1 cell CPT -8%.

Assay outcomes from PubChem BioAssay.
